# PubChem BioAssay (NCI)
# The panel holds about 79,000 compounds, 15% with a hit somewhere; the sample as a whole holds those more often. Values without a mark were called inactive. Calls of active or inactive are those of the source. Cut-off read from the data, not from the text of the source: active = growth inhibition above about 70%; inactive = the rest.
# Assays:
# [1] = NCI Yeast Anticancer Drug Screen. Data for the wt1 strain (AID 149);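 note: 0% = growth of vehicle-treated wt1 cultures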; settings: S. cerevisiae wt1 strain (SPY 50644) growth inhibition, active compounds read high
# Procedure, shortened: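 Readout: yeast growth inhibition, normalised to vehicle controls, in the wt1 strain exposed to test compounds.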
# [2] = NCI Yeast Anticancer Drug Screen. Data for the rad50EPP+ strain (AID 151);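 note: 0% = growth of vehicle-treated control cultures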; settings: S. cerevisiae rad50 mutant strain, active compounds read high
# Procedure, shortened: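 Compounds were applied to the rad50EPP+ yeast strain, which bears a defined DNA repair alteration, and growth inhibition was determined relative to vehicle-treated cultures.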
# [3] = NCI Yeast Anticancer Drug Screen. Data for the mgt1 strain (AID 153); settings: S. cerevisiae mgt1 mutant growth inhibition, active compounds read high
# Procedure, shortened: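 Strain: mgt1 yeast, one of a set carrying defined DNA damage repair or cell cycle control alterations. Compound-treated growth compared with vehicle.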
# [4] = NCI Yeast Anticancer Drug Screen. Data for the rad50 strain (AID 155);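 note: 0% = growth of vehicle-only cultures of the same strain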; settings: S. cerevisiae rad50 strain growth inhibition, active compounds read high
# Procedure, shortened: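 Compounds were tested on a yeast strain with an engineered DNA damage repair alteration; the reported value is growth inhibition normalised to vehicle treatment.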
# [5] = NCI Yeast Anticancer Drug Screen. Data for the mec2-1 strain (AID 157); settings: S. cerevisiae mec2-1 strain, active compounds read high
# Procedure, shortened: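 Strain: mec2-1 (DNA repair/cell cycle alteration). Compound exposure, then growth measured; inhibition expressed relative to vehicle.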
# [6] = NCI Yeast Anticancer Drug Screen. Data for the rad14 strain (AID 159);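 note: 0% = growth of vehicle-treated control cultures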; settings: S. cerevisiae rad14 strain growth inhibition, active compounds read high
# Procedure, shortened: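 Compound-treated yeast with a defined DNA-repair lesion; growth inhibition normalised to vehicle-treated cultures.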
# [7] = NCI Yeast Anticancer Drug Screen. Data for the CLN2oe strain (AID 163);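 note: 0% = growth of vehicle-only control cultures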; settings: S. cerevisiae CLN2oe strain, active compounds read high
# Procedure, shortened: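 Growth of a genetically modified yeast strain is measured after compound exposure and compared with cultures given vehicle alone.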
# [8] = NCI Yeast Anticancer Drug Screen. Data for the cln2 rad14 strain (AID 165);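 note: 0% = growth equal to vehicle treated cultures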; settings: S. cerevisiae cln2 rad14 strain, active compounds read high
# Procedure, shortened: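 Compounds are applied to the cln2 rad14 yeast strain, and growth is then compared with that of vehicle-treated cultures to give inhibition.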
# [9] = NCI Yeast Anticancer Drug Screen. Data for the bub3 strain (AID 167); settings: S. cerevisiae bub3 mutant strain, active compounds read high
# Procedure, shortened: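 Growth of a checkpoint-deficient yeast mutant is measured after compound exposure. Values represent inhibition relative to vehicle.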
# [10] = NCI Yeast Anticancer Drug Screen. Data for the wt2 strain (AID 169);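 note: 0% = growth of vehicle-treated yeast cultures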; settings: S. cerevisiae wt2 strain growth inhibition, active compounds read high
# Procedure, shortened: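 This strain belongs to a panel of yeast strains with defined genetic alterations in DNA damage repair or cell cycle control. Compounds are applied, and growth inhibition is measured against vehicle-treated cultures.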
# [11] = NCI Yeast Anticancer Drug Screen. Data for the sgs1 strain (AID 173);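 note: 0% = growth of vehicle-only control cultures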; settings: S. cerevisiae sgs1 mutant, active compounds read high
# Procedure, shortened: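 Growth of a yeast strain bearing a defined genetic alteration is measured after compound treatment. Inhibition is expressed relative to vehicle-only controls.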
# [12] = NCI Yeast Anticancer Drug Screen. Data for the mlh1 rad18 strain (AID 175); settings: S. cerevisiae mlh1 rad18 strain growth inhibition, active compounds read high
# Procedure, shortened: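 Read-out is yeast growth inhibition, calculated against vehicle-only controls. The compound was applied to a strain engineered with DNA damage repair alterations.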
# [13] = NCI Yeast Anticancer Drug Screen. Data for the rad18 strain (AID 177); settings: S. cerevisiae rad18 mutant growth inhibition, active compounds read high
# Procedure, shortened: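 Growth of the mutant yeast strain after compound exposure, normalised to vehicle-only cultures.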
# [14] = at 5.0 µM (retest, dose inferred, filed as 0.5)
# [15] = at 50.0 µM (retest, dose inferred, filed as 5.0)
structure (smiles),measurement,setting,value
CN(C)CCC(=O)c1c[nH]c2ccccc12,growth inhibition,[1]; at 1.2 µM,-18%
same,growth inhibition,[1]; at 3.7 µM,-7%
same,growth inhibition,[1]; at 11.0 µM,-7%
same,growth inhibition,[1]; at 33.0 µM,-19%
same,growth inhibition,[1]; at 100.0 µM,18%
same,growth inhibition,[2]; at 1.2 µM,-17%
same,growth inhibition,[2]; at 3.7 µM,24%
same,growth inhibition,[2]; at 11.0 µM,16%
same,growth inhibition,[2]; at 33.0 µM,39%
same,growth inhibition,[2]; at 100.0 µM,54%
same,growth inhibition,[3]; at 1.2 µM,-38%
same,growth inhibition,[3]; at 3.7 µM,-10%
same,growth inhibition,[3]; at 11.0 µM,-39%
same,growth inhibition,[3]; at 33.0 µM,-16%
same,growth inhibition,[3]; at 100.0 µM,18%
same,growth inhibition,[4]; at 1.2 µM,-21%
same,growth inhibition,[4]; at 3.7 µM,-17%
same,growth inhibition,[4]; [14],82% (active)
same,growth inhibition,[4]; at 11.0 µM,-26%
same,growth inhibition,[4]; at 33.0 µM,5%
same,growth inhibition,[4]; [15],98% (active)
same,growth inhibition,[4]; at 50.0 µM,73.5% (active)
same,growth inhibition,[4]; at 100.0 µM,49%
same,growth inhibition,[5]; at 1.2 µM,-41%
same,growth inhibition,[5]; at 3.7 µM,-35%
same,growth inhibition,[5]; [14],67%
same,growth inhibition,[5]; at 11.0 µM,-24%
same,growth inhibition,[5]; at 33.0 µM,-8%
same,growth inhibition,[5]; [15],98% (active)
same,growth inhibition,[5]; at 50.0 µM,37.7%
same,growth inhibition,[5]; at 100.0 µM,64%
same,growth inhibition,[6]; at 1.2 µM,-23%
same,growth inhibition,[6]; at 3.7 µM,-29%
same,growth inhibition,[6]; at 11.0 µM,-9%
same,growth inhibition,[6]; at 33.0 µM,-2%
same,growth inhibition,[6]; at 100.0 µM,18%
same,growth inhibition,[7]; at 1.2 µM,-11%
same,growth inhibition,[7]; at 3.7 µM,-14%
same,growth inhibition,[7]; at 11.0 µM,-14%
same,growth inhibition,[7]; at 33.0 µM,-6%
same,growth inhibition,[7]; at 100.0 µM,8%
same,growth inhibition,[8]; [14],77% (active)
same,growth inhibition,[8]; [15],36%
same,growth inhibition,[8]; at 50.0 µM,31.1%
same,growth inhibition,[9]; at 1.2 µM,-23%
same,growth inhibition,[9]; at 3.7 µM,-29%
same,growth inhibition,[9]; [14],22%
same,growth inhibition,[9]; at 11.0 µM,-36%
same,growth inhibition,[9]; at 33.0 µM,-35%
same,growth inhibition,[9]; [15],51%
same,growth inhibition,[9]; at 50.0 µM,64.9%
same,growth inhibition,[9]; at 100.0 µM,37%
same,growth inhibition,[10]; at 1.2 µM,-19%
same,growth inhibition,[10]; at 3.7 µM,-46%
same,growth inhibition,[10]; at 11.0 µM,-19%
same,growth inhibition,[10]; at 33.0 µM,-14%
same,growth inhibition,[10]; at 100.0 µM,25%
same,growth inhibition,[11]; at 1.2 µM,-42%
same,growth inhibition,[11]; at 3.7 µM,-33%
same,growth inhibition,[11]; at 11.0 µM,-34%
same,growth inhibition,[11]; at 33.0 µM,14%
same,growth inhibition,[11]; at 100.0 µM,54%
same,growth inhibition,[12]; [14],47%
same,growth inhibition,[12]; [15],97% (active)
same,growth inhibition,[12]; at 50.0 µM,45.8%
same,growth inhibition,[13]; at 1.2 µM,-55%
same,growth inhibition,[13]; at 3.7 µM,-62%
same,growth inhibition,[13]; at 11.0 µM,-47%
same,growth inhibition,[13]; at 33.0 µM,8%
same,growth inhibition,[13]; at 100.0 µM,57%
